{"source": "paper PMC7826789", "about": "(International Journal of Molecular Sciences, 2021);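 note: KINOMEscan scanMAX binding as percent activity remaining versus control; lower means stronger binding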"}
{"tested_on": "MAP3K4", "details": "Compound Concentration (nM):1000", "units": {"Percent Control": "%"}}
{"smiles": "CCS(=O)(=O)c1ccc(OC)c(Nc2ncc(-c3cccc(OC)c3)o2)c1", "note": "[GW580509X]", "Percent Control": 100}
{"smiles": "CCc1ccc(Oc2nccc(-c3c(-c4ccc(F)cc4)ncn3C3CCNCC3)n2)cc1", "note": "[SB-242719]", "Percent Control": 93}
{"smiles": "NS(=O)(=O)c1ccc(N/N=C2\\C(=O)Nc3ccc(C(=O)NCc4ccncc4)cc32)cc1", "note": "[GW300657X]", "Percent Control": 99}
{"smiles": "COc1ccc(COc2ccc(Cc3cnc(N)nc3N)cc2OC)cc1", "note": "[GW632580X]", "Percent Control": 90}
{"smiles": "NS(=O)(=O)c1ccc(Nc2ncc(-c3ccccc3)o2)cc1", "note": "[GW572399X]", "Percent Control": 100}
{"smiles": "COC(=O)Nc1nc2ccc(Oc3ccc(NC(=O)Nc4cc(C(F)(F)F)ccc4F)cc3)cc2s1.Cl", "note": "[GW693917A]", "Percent Control": 80}
{"smiles": "COc1cc(C)c(N(C)C(=O)CN(C)C)cc1Nc1nc(Nc2cccc(F)c2C(N)=O)c2cc[nH]c2n1", "note": "[GSK2219385]", "Percent Control": 90}
{"smiles": "COc1cc(N2CCN(C(C)C)CC2)ccc1Nc1nc(Nc2ccc(F)cc2C(=O)NC[C@@H](O)CO)c2cc[nH]c2n1", "note": "[GSK1392956A]", "Percent Control": 94}
{"smiles": "CC(C)COC(=O)c1ccc2c(c1)/C(=C/Nc1ccc(S(N)(=O)=O)cc1)C(=O)N2", "note": "[GW416981X]", "Percent Control": 100}
{"smiles": "Cl.c1ccc(Cc2nc3ccc(Nc4ncnc5ccccc45)cc3[nH]2)cc1", "note": "[GR269666A]", "Percent Control": 100}
{"smiles": "CCn1c(-c2nonc2N)nc2c(C#CC(C)(C)O)nc(OCCNC)cc21.Cl", "note": "[GSK949675]", "Percent Control": 100}
{"smiles": "COc1cc2ncn(-c3cc(O[C@H](C)c4ccccc4Cl)c(C(N)=O)s3)c2cc1OC", "note": "[GSK237701A]", "Percent Control": 100}
{"smiles": "COc1cccc(-n2ncc3c(N/N=C/c4ccncc4)ncnc32)c1", "note": "[GW784752X]", "Percent Control": 89}
{"smiles": "C[C@@H](Oc1cc(-n2cnc3ccc(OC4CCN(C)CC4)cc32)sc1C(N)=O)c1ccccc1Cl", "note": "[GSK579289A]", "Percent Control": 67}
{"smiles": "Cl.O=C(Nc1ccc(Oc2ccc3[nH]c(NC(=O)c4ccccc4)nc3c2)cc1)Nc1cc(C(F)(F)F)ccc1F", "note": "[GW709042A]", "Percent Control": 100}
{"smiles": "C/C(Nc1ccc(S(N)(=O)=O)cc1)=C1/C(=O)Nc2ccccc21", "note": "[GW335962X]", "Percent Control": 100}
